Assay results: PubChem BioAssay (NCI)
The panel holds about 79,000 compounds, 15% with a hit somewhere; the sample as a whole holds those more often. No stated cut-off is given here; in the data, active means growth inhibition above about 70%; inactive means the rest.

Key:
[1] = NCI Yeast Anticancer Drug Screen. Data for the rad50 strain (AID 155);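 further: 0% = growth of vehicle-only cultures of the same strain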; settings: S. cerevisiae rad50 strain growth inhibition; at 50.0 µM; hits give high values
Method in brief: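 Relative growth inhibition (compound vs vehicle) was measured in yeast with a defined repair-gene alteration.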

[2] = NCI Yeast Anticancer Drug Screen. Data for the mec2-1 strain (AID 157); settings: S. cerevisiae mec2-1 strain, at 50.0 µM, hits give high values
Method in brief: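 Mutant yeast (mec2-1) grown with compound; growth inhibition relative to vehicle control reported.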

[3] = NCI Yeast Anticancer Drug Screen. Data for the sgs1 mgt1 strain (AID 161);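 further: 0% = growth of cultures given vehicle only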; settings: S. cerevisiae sgs1 mgt1 strain, at 50.0 µM, hits give high values
Method in brief: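 Compounds are added to genetically altered yeast, and growth is compared with cultures given vehicle alone to give percent inhibition.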

[4] = NCI Yeast Anticancer Drug Screen. Data for the cln2 rad14 strain (AID 165);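 further: 0% = growth equal to vehicle treated cultures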; settings: S. cerevisiae cln2 rad14 strain, at 50.0 µM, hits give high values
Method in brief: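 Readout is yeast growth inhibition versus vehicle-treated controls, using a strain with cln2 and rad14 alterations exposed to compound.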

[5] = NCI Yeast Anticancer Drug Screen. Data for the bub3 strain (AID 167); settings: S. cerevisiae bub3 mutant strain, at 50.0 µM, hits give high values
Method in brief: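 Screening used yeast with an engineered genetic alteration affecting cell cycle control. Compound-exposed cultures were compared with vehicle cultures, and reduced growth was taken as inhibition.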

[6] = NCI Yeast Anticancer Drug Screen. Data for the mlh1 rad18 strain (AID 175); settings: S. cerevisiae mlh1 rad18 strain growth inhibition; at 50.0 µM; hits give high values
Method in brief: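 Genetically defined yeast (DNA repair-deficient) exposed to compounds; growth inhibition determined relative to vehicle.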

Measured: growth inhibition

O=C1NNC=Nc2ccc(cc2)S(=O)(=O)c2ccc(cc2)N=CNNC1=O
inactive: [1] 41.5% | [2] -1.9% | [3] -20.1% | [4] -9.15% | [5] -5.85% | [6] -45.9%

Cc1ccc(S(=O)(=O)C2=c3nc4ccccc4cc3=C3C(=O)c4ccccc4C(=O)C32)cc1 (centres undefined)
inactive: [1] -14.3% | [2] -18.9% | [3] -20.8% | [4] -75.9% | [5] -24.4% | [6] -3.7%

CC(=O)Nc1ccc2c(c1)N(O)C(=O)C2(C)C
inactive: [1] 7.9% | [2] 6.3% | [3] 11.4% | [4] -36.1% | [5] 5.5% | [6] -0.6%

c1csc(-c2cc(-c3ccsc3)c(-c3cccs3)s2)c1
inactive: [1] -46.6% | [2] -62.7% | [3] -33.4% | [4] -0.1% | [5] -1.4% | [6] -34.3%

Clc1ccc(C2NC(c3ccc(Cl)cc3)NC(c3ccc(Cl)cc3)N2)cc1 (centres undefined)
inactive: [1] 28.4% | [2] 14% | [3] 35.5% | [4] -5.4% | [5] 8.75% | [6] -2%

CC1=C(C)OCC1
inactive: [1] 8.9% | [2] 4% | [3] 9.25% | [4] 7.85% | [5] 4.2% | [6] 5.5%

COc1ncnc2c(NC3OC(CO)C(O)C3O)ncnc12 (centres undefined)
inactive: [1] 7.2% | [2] -6.5% | [3] -5.4% | [4] 12.4% | [5] -9.2% | [6] -9.3%

CCOc1ccc(C(C)c2cc3c(cc2OCCO)OCO3)cc1 (centres undefined)
inactive: [1] 28.6% | [2] 29.2% | [3] 69% | [4] 59.9% | [5] -29.6% | [6] 68.5%

CC(C)=Cc1cc(C(=O)Nc2ccc(Cl)c(Cl)c2)nc(N)n1
inactive: [1] -25.2% | [2] -45.4% | [3] -10.6% | [4] -0.5% | [5] -41.8% | [6] -32.1%

Cc1nc(N)nc(C)c1Cl
inactive: [1] -2.15% | [2] 3.4% | [3] 3.85% | [4] 5.2% | [5] -5.9% | [6] -1.85%

Cn1ncc2c(=O)[nH]c(-c3ccccc3)nc21
inactive: [1] -0.75% | [2] -8.35% | [3] -5.9% | [4] 3.55% | [5] -3.05% | [6] -6.3%

N#Cc1cccc2c(S(=O)(=O)O)cccc12
inactive: [1] -12.9% | [2] 4.5% | [3] 11.6% | [4] -17.3% | [5] -2.85% | [6] -10.8%

CN(C)C(=O)OCC1COc2ccccc2O1 (centres undefined)
inactive: [1] 15% | [2] -23.6% | [3] -23.1% | [4] -70.2% | [5] -11.1% | [6] -12.6%

Cc1ccc(C)c2c3c(sc12)CCCC3
inactive: [1] -7.85% | [2] -5.4% | [3] -7.15% | [4] -17.2% | [5] 0.45% | [6] 2.95%

CCCCCCCCCCCCCCS(=O)(=O)CCCl
inactive: [1] -5.85% | [2] -6.1% | [3] -21.2% | [4] -6.1% | [5] -5.2% | [6] -7.5%

COC(=O)C1(C)CCCC2(C)c3cc(OC)ccc3C(=O)C(Cl)C12 (centres undefined)
inactive: [1] 7.8% | [2] 0.15% | [3] 6.45% | [4] -13.8% | [5] 26.4% | [6] 5.7%

CC(C)Nc1nc(N)nc(N)n1
inactive: [1] -11.1% | [2] -17.6% | [3] 2% | [4] -20.1% | [5] -17.6% | [6] -5.2%

NNC(=O)c1oc2ccccc2c1CN(CCO)CCO
inactive: [1] 3.75% | [2] -2.4% | [3] 3.45% | [4] -2.45% | [5] -1.15% | [6] -5.1%

N#Cc1ccc(NN=NCCOCCCl)cc1
inactive: [1] 18.3% | [2] 26.6% | [3] 17.9% | [4] 34.9% | [5] 27.1% | [6] 23.6%

Cc1noc2cccc(O)c12
inactive: [1] 0.95% | [2] 12.6% | [3] 15.8% | [4] 10.9% | [5] 1.25% | [6] 34.6%

O=C(O)C(Cc1ccccc1)NC(c1ccc(Cl)cc1)P(=O)(O)O (centres undefined)
inactive: [1] 14.3% | [2] 7.95% | [3] -2.3% | [4] 12.8% | [5] -4.8% | [6] 20.8%

Fc1ccc2nc3ccccc3c(SCCNCCSc3c4ccccc4nc4ccc(F)cc34)c2c1
inactive: [1] 43.4% | [2] -4.75% | [3] 17% | [4] 16.1% | [5] 1.5% | [6] 35.2%

O=C(NNC(=S)NCc1ccccc1)C12CC3CC(CC(C3)C1)C2
inactive: [1] -35.6% | [2] -10.3% | [3] -4.2% | [4] 2.55% | [5] 15.5% | [6] -5.9%

CC1(C)OC(=O)C(=Cc2ccc(O)cc2)C(=O)O1
inactive: [1] -20.9% | [2] -9.45% | [3] -34.5% | [4] -4.6% | [5] -21.5% | [6] -34.3%

Cc1cc(=O)n2cn[nH]c2n1
inactive: [1] 24.4% | [2] -11.6% | [3] 24.1% | [4] 5.25% | [5] 9.25% | [6] 25.8%

O=C(N/N=C/c1ccc(Br)cc1)N/N=C/c1ccc(Br)cc1
inactive: [1] -13.5% | [2] -15.7% | [3] -6.45% | [4] 11.4% | [5] -5.05% | [6] -12.8%

CC(=O)/C(=C/c1ccc(F)cc1)C(=O)CCN(C)C
inactive: [1] 8.15% | [2] 16.6% | [3] 20.9% | [4] 9.55% | [5] -11.5% | [6] -22.2%

Clc1ccc(N=Nc2ccccn2)cc1
inactive: [1] 18.1% | [2] 2% | [3] -11.1% | [4] -65% | [5] -7.6% | [6] -12.2%

O=S(=O)(O)c1ccc(OCCCCCCCCCCOc2ccc(S(=O)(=O)O)cc2)cc1
inactive: [1] -14.6% | [2] 9.15% | [3] -9.6% | [4] 0.7% | [5] -5.35% | [6] -8.1%

CCc1cccc(C)c1NC(=O)C(=O)CC(=O)c1ccc(Cl)cc1Cl
inactive: [1] 26.9% | [2] 14.8% | [3] 7.65% | [4] -35.4% | [5] 2.15% | [6] 27.2%

O=C(CN1CCOCC1)NC(=O)c1ccccc1
inactive: [1] -3.6% | [2] -3.6% | [3] 6.25% | [4] 1.5% | [5] -0.1% | [6] -10.7%

C/C(=C\CC1C(=O)N(c2ccccc2)N(c2ccccc2)C1=O)CO
inactive: [1] -10.9% | [2] -32.2% | [3] -29.9% | [4] -18.2% | [5] -28.6% | [6] -11.9%

O=C(O)c1cccnc1C(=O)Nc1cccc2ccccc12
inactive: [1] 13.1% | [2] 13.4% | [3] 12.6% | [4] 0.9% | [5] 10.2% | [6] -16.6%

CCCCCCCCCCCCCCCCCC(=O)OCCCC
inactive: [1] 6.35% | [2] -9.9% | [3] -20.1% | [4] -20.4% | [5] 0.2% | [6] -22%

COC(=O)c1cc2c(o1)Sc1ccccc1NC2=O
inactive: [1] -4.3% | [2] -29.9% | [3] -12.6% | [4] 3.65% | [5] -8.55% | [6] 10.7%

CCc1c(C)c2cc(N)ccc2[nH]c1=O
inactive: [1] -8.05% | [2] 24.1% | [3] -3.7% | [4] -23.7% | [5] -9.9% | [6] 6.45%

SCCNCc1ccccn1
inactive: [1] -22.1% | [2] -36.1% | [3] -17.4% | [4] 14.3% | [5] -37.4% | [6] -3.65%

CCSC(SCC)C(O)C(O)C(O)C(C)O (centres undefined)
inactive: [1] 31.8% | [2] 1.55% | [3] 4% | [4] -34.1% | [5] -5.05% | [6] 6.55%

CCCCCn1c(=O)c2c(=O)[nH][nH]c2c2ccccc21
inactive: [1] -16.3% | [2] -7.9% | [3] -9.55% | [4] -69.6% | [5] -1.3% | [6] -22.5%

OC(c1ccccc1)(c1ccccc1)c1ccccc1C(O)(c1ccccc1)c1ccccc1
inactive: [1] 12.2% | [2] 1% | [3] 4.6% | [4] 10.8% | [5] -4.65% | [6] 12.8%

O=[N+]([O-])c1ccc(Cl)cc1N/N=C/c1ccnc2ccccc12
inactive: [1] -53.4% | [2] -56.1% | [3] -28.6% | [4] -15.1% | [5] -17.4% | [6] -54.9%

NC(=O)C(Cc1ccc(O)cc1)NC(=O)c1cccnc1 (centres undefined)
inactive: [1] -7.3% | [2] 0.7% | [3] -0.95% | [4] -2.05% | [5] -9.05% | [6] 4.35%

COC1CCC(/C=C(\C#N)C2CCC(OC)CC2)CC1 (centres undefined)
inactive: [1] 37.6% | [2] 49.8% | [3] 42.8% | [4] 11.9% | [5] 51.2% | [6] 30%

Cc1cccc(C)c1NC(=S)NC=C(C(N)=O)C(N)=O
inactive: [1] -26.1% | [2] -23.6% | [3] 12.7% | [4] 3.1% | [5] -14.4% | [6] 10.6%
